# About 50,000 (12%) of roughly 420,000 compounds were called active. Inconclusive results (about 26%) are left out. Shown is part of a subset that was picked to be rich in actives. A number with no mark means an inactive call. Calls follow the shape of the dose curve; as a rule, active = well fitted inhibition curve with a large enough effect; inconclusive = small, poorly fitted or top-dose-only effect; inactive = flat fitted curve, though single readings scatter.
# Assay: qHTS for Inhibitors of human tyrosyl-DNA phosphodiesterase 1 (TDP1): qHTS in cells in presence of CPT; also: nearly all actives have a fitted effect of over 55% in size
# Details: chicken DT40 Tdp1-/-;hTDP1 cells + 20 nM CPT, ATP luminescence, 48 h; series mostly up to 46.2 µM; activity change, negative = growth inhibition: at the top concentration
# Excerpt: Human tyrosyl-DNA phosphodiesterase 1 (TDP1) is a novel repair gene, and we propose to use it as a new target for anticancer drug development. TDP1 is not an essential protein, but under treatment with topoisomerase I poison (camptothecin: CPT), TDP1 works as a critical factor for cell survival. To directly identify novel TDP1 inhibitors active in a cellular environment, we have knocked-out the Tdp1 gene in chicken DT40 cells (Tdp1-/-) and generated a complemented counterpart cells that contains a stable transfection of the human TDP1 gene (Tdp1-/-;hTDP1 cells). For the primary screen, Tdp1-/-;hTDP1 cells will be exposed to small molecules in the presence or absence of CPT, and their growth kinetics will be evaluated after 48 hours by measuring ATP activity. […] The hit compounds will then be evaluated in the presence or absence of CPT using Tdp1-/- cells. […] In tertiary assays, biochemical gel-based assays will be used to assess whether the hit compounds specifically target TDP1. To this end, we have screened this cell line against the MLSMR in two primary screens. In one screen we add CPT and in the other we screen in the absence of CPT; this AID represents the screen where CPT was present. NIH Chemical Genomics Center [NCGC] NIH Molecular Libraries Probe Centers Network [MLPCN] MLPCN Grant: MH095538 Assay Submitter (PI): Yves Pommier, NCI
# DT40-hTDP1 cells with 20 nM Camptothecin (add 20 microL of 1 mM CPT stock in 1 L of cell culture medium) were dispensed at 400 cells/5microL/well in tissue culture treated 1536-well white wall/solid bottom assay plates (Greiner Bio-One North America, NC, U.S.A.) using a Multidrop Combi 8 channel dispenser (Thermo Fisher, Waltham, MA, USA). 23 nL compounds and controls were transferred using the pin tool (Kalypsys, San Diego, CA, USA) to the assay plates. The assay plates were then incubated at 37 masculineC for a minimum 48 hr. Three microL of Cell Titer Glo solution was added to the plates and incubated at RT in dark for 30 min. Luminescence was read using ViewLux (Perkin Elmer) with 1 sec exposure slow speed, high gain and 2x binning.
# % is scaled to controls: 0 for no effect and ±100 for the full control effect; potency is read from the fitted curve at half-maximal effect.
SMILES,"activity change, negative = growth inhibition",Potency
CCC(C)N(C(=O)Cn1nc(C)c([N+](=O)[O-])c1C)C1CCS(=O)(=O)C1 (stereo unspecified),4.68%,–
CCOc1ccc(N(C)Cc2cc(=O)oc3ccc(OC)cc23)cc1,-25.6%,–
CN(CC(=O)O)C(=O)c1ccccc1,1.89%,–
CCN(CC)c1ccc(NC(=O)Cn2nc3c(cc2=O)CCCC3)c(C)c1,-21.6%,–
Oc1cccc2ccc(/C=C/c3ccc(Br)s3)nc12,-11.9%,–
CCC(=O)c1ccc(OCC(=O)Nc2ccc3nc(C)sc3c2)cc1,–,16.4 µM (active)
Cc1ccc(CN2CCN(/N=C/c3cccnc3)CC2)c(C)c1,5.42%,–
COC(=O)c1cc(C(=O)CSc2nc(C)cc(C)n2)ccc1O,-20.2%,–
CCC(CC)C(=O)N1CCN(c2cccc(C)c2C)CC1,–,14.6 µM (active)
COc1ccc(CCNC(=O)CCc2ccccc2O)cc1OC,-0.264%,–
CCC1NC(=O)c2cccnc2-n2c1nc1ccc(C)cc1c2=O (stereo unspecified),-4.75%,–
O=C(O)CC(c1ccccc1F)N1Cc2ccccc2C1=O (stereo unspecified),-6.62%,–
Cc1cc(OCCCC(=O)NCCN2C(=O)S/C(=C\c3cccnc3)C2=O)ccc1Cl,–,8.2 µM (active)
CN(C)c1ccc(/C=C/C=C/c2ccnc3ccccc23)cc1,–,1.78 µM (active)
CSc1ncnc2sc(C)c(C)c12,-14.5%,–
CCc1nn(CC(=O)N2CCN(c3cc(C)ccc3C)CC2)c(=O)c2cc3occc3n12,-24.8%,–
CC(=O)Nc1cnc(-c2ccc(O)cc2C)cn1,–,9.2 µM (active)
COc1ccc(S(=O)(=O)NCC(=O)NC2CC2)cc1OC,6.46%,–
COCCCNc1nc2ccccc2nc1NS(=O)(=O)c1ccc(F)cc1,-6.29%,–
Cc1ccc(NC(=O)COC(=O)CN2CCCCCC2=O)c(C)c1,-11.8%,–
Oc1ccc(/C=N/NC2=NCCCCC2)c(O)c1,1.13%,–
CCc1cccc(NC(=O)C2CCCN(S(=O)(=O)c3ccc4[nH]c(=O)ccc4c3)C2)c1 (stereo unspecified),-6.93%,–
Cc1ccc(S(=O)(=O)N2CCN(C(=O)COC(=O)CNC(=O)c3ccc(C(C)(C)C)cc3)CC2)c(C)c1,-6.02%,–
CCn1c(-c2cccnc2Cl)nc2cc(C)c(C)cc21,-13.5%,–
CCOc1ccc(NC(=O)C2CCCN(C(=O)Nc3ccccc3)C2)cc1 (stereo unspecified),0.551%,–
COc1ccc(N2CCN(Cc3ccc(Br)s3)CC2)cc1,-11.2%,–

SMILES,"activity change, negative = growth inhibition",Potency
CCS(=O)(=O)N1CCCC(C(=O)NCc2ccc(C)cc2)C1 (stereo unspecified),-12.6%,–
CSC1=NN(c2ccccc2)CN(c2ccccc2)N1C,7.18%,–
COCCNc1ncnc2c1nc1n2CCCC1,-12.6%,–
Cc1nc2ccc(S(=O)(=O)NC(C(=O)NCc3ccccc3Cl)C(C)C)cc2s1 (stereo unspecified),4.06%,–
CN1c2ccc(C=O)c3c(C=O)ccc(c23)N(C)C1(C)C,–,20.6 µM (active)
Cc1ccc(OCCOc2cccc(/C=N/NC(N)=O)c2)cc1,16.1%,–
COC(C[C@H](O)CC(=O)[C@@H](C)OCc1ccccc1)OC,-0.491%,–
CCOc1ccc(-c2n[nH]c3c2C(c2ccccc2OC)N(c2ccc(Br)cc2)C3=O)cc1 (stereo unspecified),–,16.4 µM (active)
CCCCNC(=O)c1ccc2c(c1)NC(=O)C(C(C)C)N2 (stereo unspecified),-22%,–
CCn1cc(C(=O)N2CCN(c3cc(Cl)ccc3C)CC2)c(=O)c2cc(S(=O)(=O)N3CCCC3)ccc21,–,23.1 µM (active)
O=C(Nc1cc(S(=O)(=O)N2CCOCC2)ccc1N1CCOCC1)c1c(F)cccc1Cl,4.69%,–
NC(=O)c1ccccc1N=Cc1ccc2ccccc2c1,–,20.6 µM (active)
Cc1ccc2nc(-c3ccncc3)cc(C(=O)Nc3ccc4c(c3)OCCO4)c2c1,–,18.4 µM (active)
CCc1cccc(C)c1NC(=O)COC(=O)CC1CCCC1,1.82%,–
Cc1ccc(C)c(C(=O)N2CCC(n3nccc3NC(=O)C3CC3)CC2)c1,13.2%,–
CCc1ccc(NC(=O)CN2C(=O)COc3ccc(S(=O)(=O)N4CCCC4)cc32)cc1,-26.2%,–
Cc1c(NC(=O)C(C)Oc2cccc(Cl)c2)c(=O)n(-c2ccccc2)n1C (stereo unspecified),-19.3%,–
COc1cc(=O)n2c(c1C(=O)NC(C)c1ccco1)CCN(C(=O)c1cn3ccc(C)cc3n1)CC2 (stereo unspecified),3.27%,–
COc1ccc(-c2nn(-c3ccccc3)cc2/C=N/Nc2ccccn2)cc1OC,–,7.31 µM (active)
O=C(CCN1C(=O)c2ccccc2C1=O)C1=NN[C@@H]2C(=O)N(c3ccc(F)cc3)C(=O)[C@H]12,-3.2%,–
O=C(/C=C/c1ccc(Cl)cc1)Nc1ccc(S(=O)(=O)Nc2ncccn2)cc1,-4.33%,–
CC(C)CN(C(=O)CSc1ncnc2sccc12)C1CCS(=O)(=O)C1 (stereo unspecified),-4.09%,–
C#CCNC(=O)C[C@@H]1C[C@@]2(C(=O)OCC)CCCC=C2N(Cc2ccco2)C1=O,-5.49%,–
C=CCN1C(=O)C(O)(CC(=O)c2ccc(Cl)cc2)c2ccccc21 (stereo unspecified),–,18.4 µM (active)
Oc1ccc(-c2nc3ccccc3nc2-c2ccc(O)cc2O)c(O)c1,-11.8%,–

# Reference: PubChem BioAssay AID686979 (National Center for Advancing Translational Sciences (NCATS), 2013)
